In PubChem BioAssay (NCI):
About 83,000 compounds went through this panel and 20% of them were active in at least one assay; those are over-represented in the sample as a whole.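 Plates (96-well) were seeded with cells, treated with compound at one concentration, and incubated for 48 hours before percent growth was determined.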 Calls of active or inactive are those of the source. Rule for the calls: active = growth percent below 10; inactive = the rest.

Tested on: OVCAR-3 ovarian
Assay: NCI-60 one-dose screen, 48 h (100 = growth as untreated, 0 = no growth, -100 = all killed)
Details: 10 µM unless noted

| Structure (SMILES) | growth |
| --- | --- |
| CN(C)C(=O)c1cc(-c2ccc3ncnc(N4CCc5cc(F)c(Cl)cc54)c3c2)cnc1N | -58.1% (active) |
| CN1C(=O)C2(C(C#N)=C(c3ccc(Cl)cc3)Nc3c2c(-c2ccccc2)nn3-c2ccccc2)c2ccccc21 (stereo not drawn) | 112% (inactive) |
| Cc1ccc2c(c1)/C(=C/C(=O)c1cc3ccccc3oc1=O)C(=O)N2 | -0.742% (active) |
| N#CC1=C(c2cccs2)Nc2c(c(-c3ccccc3)nn2-c2ccccc2)C12C(=O)Nc1ccc(Cl)cc12 (stereo not drawn) | 23.1% (inactive) |
| O=C(NC(=S)N1CCN(c2ncnc3c2cnn3-c2ccccc2)CC1)c1ccc(Br)cc1 | 89.6% (inactive) |
| Nc1nnc(-c2cncc(Br)c2)c(-c2c[nH]c3ccc(Cl)cc23)n1 | 100% (inactive) |
| COc1ccc(C2=NN(C(=O)[C@H]3[C@@H](c4ccco4)c4sc(=O)[nH]c4S[C@@H]3C)C(c3ccc4ccccc4c3)C2)cc1 (stereo partly drawn) | 31% (inactive) |
| CCOc1ccc2[nH]c(=O)c(C(c3nnnn3CC3CCCO3)N3CCN(Cc4ccccc4)CC3)cc2c1 (stereo not drawn) | 100% (inactive) |
| FC(F)(F)c1cc2c(Cl)ncnc2n1CCC1CCOCC1 | -75.4% (active) |
| COc1cc(/C=C/C(=O)c2cnn(-c3cc(=O)[nH]c4ccc(C)cc34)c2C)cc(OC)c1OC | -50.1% (active) |
| O=C(N/N=C/c1c[nH]c2ccccc12)Nc1ccccc1Cl | -28.4% (active) |
| Nc1nn2c(-c3cc4ccccc4oc3=O)ccnc2c1N=Nc1ccccc1 | 82.7% (inactive) |
| Cc1ccc(C(=O)Nc2cc(-c3ccncc3)cc(C(F)(F)F)c2)cc1C#Cc1cnc2cccnn12 | 95.6% (inactive) |
| COc1ccc(C(=O)/C=C/c2ccc3c(c2)OCCO3)cc1S(N)(=O)=O | 68.1% (inactive) |
| FC(F)(F)c1cc2c(Cl)ncnc2n1CCN1CCCCC1 | -21.7% (active) |
| COc1ccc2[nH]cc(-c3cc4nc(-c5cn(C)c6ncccc56)cc(N)n4n3)c2c1 | -57.6% (active) |
| Nc1nc(-c2ccccc2)c(N=Nc2ccc(Cl)cc2Cl)s1 | -70.3% (active) |
| COc1ccc(NC(=O)Cn2c(/C=C/c3ccc([N+](=O)[O-])cc3)nc3ccccc3c2=O)cc1 | 60.2% (inactive) |
| C[C@@H]1[C@H]2C[C@@H](C[C@H]1NCc1nc3ccccc3n1C1CCCCCC1)C2(C)C | 64.5% (inactive) |
| COc1ccc(NC(=O)Cn2c(/C=C/c3cccc(Br)c3)nc3ccccc3c2=O)cc1 | 36.3% (inactive) |
| Cc1ccc(-c2cc(C(=O)N=Nc3c(O)[nH]c4ccc(F)cc34)c3ccccc3n2)cc1 | 95.3% (inactive) |
| CCOC(=O)c1ccc(NC(=S)NC(=O)c2ccc(NC(=O)C(C)C)cc2OC)cc1 | 57.4% (inactive) |
| CCCSc1nnc(-c2c(C)nc3sccn23)o1 | 98.5% (inactive) |
| Cc1ccc(N=Nc2c(N)nn3c(-c4cc5ccccc5oc4=O)ccnc23)cc1 | 37.4% (inactive) |
| O=C(N/N=C/c1ccc(Cl)o1)c1[nH]c2ccc(Br)cc2c1-c1ccccc1 | -11.3% (active) |

Tested on: HS 578T breast
Assay: as above
Details: 10 µM unless noted

| Structure (SMILES) | growth |
| --- | --- |
| Cc1ccc(C(=O)Nc2ccc(-n3ccnc3)c(C(F)(F)F)c2)cc1C#Cc1cnc2cccnn12 | -7.38% (active) |
| N/C(=N\c1nc2ccccc2s1)NC(=O)Nc1ccccc1F | 7.56% (active) |
| Cc1nc2sccn2c1-c1nnc(SCC(C)C)o1 | 88.7% (inactive) |
| O=[N+]([O-])c1cccc(-c2nnc3c(/C=C/c4ccc(F)cc4)nc4ccccc4n23)c1 | 47.9% (inactive) |
| C=CC(=O)N1CCN(c2ccc3nc4c(nc3c2C(F)(F)F)C(=O)c2ncccc2C4=O)CC1 | 75.8% (inactive) |
| CN1CCN(CCS(=O)(=O)Nc2cc(-c3ccc4ncnc(Nc5ccc(F)c(Cl)c5)c4c3)cnc2Cl)CC1 | -23.3% (active) |
| COc1ccc(N=Nc2c(N)nn3c(-c4ccc(F)cc4)ccnc23)cc1 | 107% (inactive) |
| O=C(N/N=C/c1c[nH]c2ccccc12)Nc1ccc(F)c(Cl)c1 | 58.8% (inactive) |
| N#CCc1nnc(NC(=O)c2ccc(-n3c(=O)[nH]c4ccccc4c3=O)cc2)s1 | 87.9% (inactive) |
| CCOc1ccc(-c2cc(-c3cc(C(C)C)c(O)cc3C)nn2-c2ccc(S(N)(=O)=O)cc2)cc1 | 35.9% (inactive) |
| CN1CCN(c2ccc3c4c(cccc24)C(=O)N(c2cccc(-c4nn(-c5ccccc5)cc4-c4nc5ccccc5s4)c2)C3=O)CC1 | 91.7% (inactive) |
| O=C(Cn1c(-c2ccccc2)nc2ccccc21)N=Nc1c(O)[nH]c2ccc(Cl)cc12 | -16.2% (active) |
| CCc1ccc(SC2c3cc(OC)ccc3Oc3nc(N)c(C#N)c(N)c32)cc1 (stereo not drawn) | -40.5% (active) |
| CN(C)C(=O)c1cc(-c2ccc3ncnc(N4CCc5cc(F)c(Cl)cc54)c3c2)cnc1N | -44.2% (active) |
| CN1C(=O)C2(C(C#N)=C(c3ccc(Cl)cc3)Nc3c2c(-c2ccccc2)nn3-c2ccccc2)c2ccccc21 (stereo not drawn) | 65.3% (inactive) |
| Cc1ccc2c(c1)/C(=C/C(=O)c1cc3ccccc3oc1=O)C(=O)N2 | 78% (inactive) |
| N#CC1=C(c2cccs2)Nc2c(c(-c3ccccc3)nn2-c2ccccc2)C12C(=O)Nc1ccc(Cl)cc12 (stereo not drawn) | 8.15% (active) |
| O=C(NC(=S)N1CCN(c2ncnc3c2cnn3-c2ccccc2)CC1)c1ccc(Br)cc1 | 53.8% (inactive) |
| Nc1nnc(-c2cncc(Br)c2)c(-c2c[nH]c3ccc(Cl)cc23)n1 | 76.6% (inactive) |

| Structure (SMILES) | growth |
| --- | --- |
| COc1ccc(C2=NN(C(=O)[C@H]3[C@@H](c4ccco4)c4sc(=O)[nH]c4S[C@@H]3C)C(c3ccc4ccccc4c3)C2)cc1 (stereo partly drawn) | 29.6% (inactive) |
| CCOc1ccc2[nH]c(=O)c(C(c3nnnn3CC3CCCO3)N3CCN(Cc4ccccc4)CC3)cc2c1 (stereo not drawn) | 20.1% (inactive) |
| FC(F)(F)c1cc2c(Cl)ncnc2n1CCC1CCOCC1 | -42.5% (active) |
| COc1cc(/C=C/C(=O)c2cnn(-c3cc(=O)[nH]c4ccc(C)cc34)c2C)cc(OC)c1OC | 52.5% (inactive) |
| O=C(N/N=C/c1c[nH]c2ccccc12)Nc1ccccc1Cl | 8.49% (active) |
| Nc1nn2c(-c3cc4ccccc4oc3=O)ccnc2c1N=Nc1ccccc1 | 75.8% (inactive) |
| Cc1ccc(C(=O)Nc2cc(-c3ccncc3)cc(C(F)(F)F)c2)cc1C#Cc1cnc2cccnn12 | 23% (inactive) |
| COc1ccc(C(=O)/C=C/c2ccc3c(c2)OCCO3)cc1S(N)(=O)=O | 87% (inactive) |
| FC(F)(F)c1cc2c(Cl)ncnc2n1CCN1CCCCC1 | 56.3% (inactive) |
| COc1ccc2[nH]cc(-c3cc4nc(-c5cn(C)c6ncccc56)cc(N)n4n3)c2c1 | -10.3% (active) |
| Nc1nc(-c2ccccc2)c(N=Nc2ccc(Cl)cc2Cl)s1 | -28.2% (active) |
| COc1ccc(NC(=O)Cn2c(/C=C/c3ccc([N+](=O)[O-])cc3)nc3ccccc3c2=O)cc1 | 29.9% (inactive) |
| C[C@@H]1[C@H]2C[C@@H](C[C@H]1NCc1nc3ccccc3n1C1CCCCCC1)C2(C)C | 80.2% (inactive) |
| COc1ccc(NC(=O)Cn2c(/C=C/c3cccc(Br)c3)nc3ccccc3c2=O)cc1 | -0.494% (active) |
| Cc1ccc(-c2cc(C(=O)N=Nc3c(O)[nH]c4ccc(F)cc34)c3ccccc3n2)cc1 | 32.1% (inactive) |
| CCOC(=O)c1ccc(NC(=S)NC(=O)c2ccc(NC(=O)C(C)C)cc2OC)cc1 | 86.7% (inactive) |
| CCCSc1nnc(-c2c(C)nc3sccn23)o1 | 79.6% (inactive) |
| Cc1ccc(N=Nc2c(N)nn3c(-c4cc5ccccc5oc4=O)ccnc23)cc1 | 62.6% (inactive) |
| O=C(N/N=C/c1ccc(Cl)o1)c1[nH]c2ccc(Br)cc2c1-c1ccccc1 | 3.22% (active) |
